Data taken from PubChem BioAssay (EPA / NIEHS).
Records with an inconclusive call do not appear. The source made the active and inactive calls. Rule for the calls: active = hit-call score of the fitted dose curve at least 0.9, where 1 is the maximum; inconclusive = response in the unintended direction; inactive = score below 0.9.

How the values were obtained:
[1] = TOX21_p53_BLA_p2_viability: Viability Assessment in the Tox21 HCT-116 p53 Agonism Beta-lactamase Assay, Phase 2 (AID 2283591);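 note: actives lower the ATP signal meaning cytotoxicity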
In short: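 HCT116 p53-bla cells, 4000/well, dosed after 5 h plating (217-fold dilution of DMSO stocks) and incubated 16 h at 37C. Viability taken as cellular ATP by CellTiter-Glo luminescence after 30 min RT; signal loss marks cytotoxicity.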

[2] = molecular target: Cellular tumor antigen p53 (Homo sapiens) (UniProt P04637); test: TOX21_p53_BLA_p2_ratio: Tox21 HCT-116 p53 Agonism Beta-lactamase Assay, Ratio, Phase 2 (AID 2283592)
In short: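 Readout: blue/green (460/530 nm) FRET emission ratio after 2 h CCF4-AM loading at room temperature, excitation 405 nm. HCT116 p53 bla cells, 16 h compound exposure at 37C, 5% CO2; agonist direction fitted against DMSO baseline.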

[3] = molecular target: Cellular tumor antigen p53 (Homo sapiens) (UniProt P04637); test: TOX21_p53_BLA_p3_ratio: Tox21 HCT-116 p53 Agonism Beta-lactamase Assay, Ratio, Phase 3 (AID 2283596)
In short: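 Cells were seeded at 4000/well, rested 5 h at 37C, then dosed with DMSO compound solutions (217-fold dilution) for 16 h. CCF4-AM substrate was loaded for 2 h at room temperature, and the 460/530 nm emission ratio was fitted for gain of signal versus DMSO.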

[4] = TOX21_p53_BLA_p4_viability: Viability Assessment in the Tox21 HCT-116 p53 Agonism Beta-lactamase Assay, Phase 4 (AID 2283597);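 note: hits lower the luminescence signal meaning cytotoxicity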
In short: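 ATP content by CellTiter-Glo luminescence, 30 min RT, read after the beta-lactamase ratio step. Cells: HCT116, 4000/well, compound added after 5 h, exposure 16 h at 37C. Signal loss = reduced viability.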

[5] = molecular target: Cellular tumor antigen p53 (Homo sapiens) (UniProt P04637); test: TOX21_p53_BLA_p5_ratio: Tox21 HCT-116 p53 Agonism Beta-lactamase Assay, Ratio, Phase 5 (AID 2283599)
In short: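 HCT-116 p53-bla cells (4000/well) plated 5 h, dosed with compound (217-fold DMSO dilution) for 16 h at 37 C; CCF4-AM substrate 2 h at room temperature. Activity is the 460/530 nm emission ratio (405 nm excitation), fitted in gain-of-signal direction versus DMSO.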

[6] = TOX21_p53_BLA_p5_viability: Viability Assessment in the Tox21 HCT-116 p53 Agonism Beta-lactamase Assay, Phase 5 (AID 2283600)
In short: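 ATP luminescence (CellTiter-Glo, 30 min, RT) served as the viability read-out, with loss of signal indicating cytotoxicity. Compounds in DMSO were pinned at a 217-fold dilution onto 4000 cells/well and incubated 16 h, 37C.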

[7] = molecular target: Cellular tumor antigen p53 (Homo sapiens) (UniProt P04637); test: TOX21_p53_BLA_p4_ratio: Tox21 HCT-116 p53 Agonism Beta-lactamase Assay, Ratio, Phase 4 (AID 2283601)
In short: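 HCT-116 p53 beta-lactamase reporter cells (4000/well) preincubated 5 h, then compound (217-fold dilution of DMSO stock) for 16 h at 37C. CCF4-AM substrate added 2 h at room temperature; 460/530 nm emission ratio fitted upward versus DMSO.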

[8] = TOX21_p53_BLA_p3_viability: Viability Assessment in the Tox21 HCT-116 p53 Agonism Beta-lactamase Assay, Phase 3 (AID 2283593);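 note: cells exposed to compound for 16 h before reading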
In short: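 HCT116 cells, 4000/well, dosed 5 h after plating by pin transfer (217-fold dilution from DMSO stock) and incubated 16 h at 37C, 5% CO2. Viability read as ATP luminescence with CellTiter-Glo after 30 min at room temperature.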

PGR (gene 5241) [9] = molecular target: PGR (gene 5241) (UniProt P06401); test: TOX21_PR_BLA_Followup_Antagonist_ratio: Tox21 HEK293 Progesterone Receptor (PR) Antagonism Beta-lactamase Follow-Up Assay, Ratio (AID 2283934)
In short: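 Read-out: blue/green beta-lactamase FRET ratio (cleaved ch2 over uncleaved ch1), fitted relative to DMSO baseline. Cells: PR-UAS-bla HEK293T, GAL4-UAS reporter, stimulated with 1 nM R5020 final; 16 hr compound exposure, 37C.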

[10] = TOX21_PR_BLA_Followup_Agonist_viability: Viability Assessment in the Tox21 HEK293 Progesterone Receptor (PR) Agonism Beta-lactamase Follow-Up Assay (AID 2283935);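 note: signal loss means lower viability so actives are cytotoxic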
In short: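 Luminescent ATP quantitation (CellTiter-Glo, 30 min, room temperature) in the same wells as the beta-lactamase read, on PR-UAS-bla HEK293T cells exposed to compound for 16 hr at 37C in 2% charcoal-stripped serum.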

[11] = TOX21_PR_BLA_Followup_Antagonist_viability: Viability Assessment in the Tox21 HEK293 Progesterone Receptor (PR) Antagonism Beta-lactamase Follow-Up Assay (AID 2283936);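 note: cells exposed to compound with R5020 agonist for 16 h; hits lower the luminescence signal meaning cytotoxicity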
In short: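 PR-UAS-bla HEK293T cells in medium with 2% charcoal-stripped FBS were treated with compounds plus R5020 for 16 hr at 37C. After the beta-lactamase read, CellTiter-Glo was added to the same wells and luminescence read after 30 min at room temperature.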

PGR (gene 5241) [12] = molecular target: PGR (gene 5241) (UniProt P06401); test: TOX21_PR_LUC_Followup_Antagonist: Tox21 HEK293 Progesterone Receptor (PR) Antagonism Luciferase Follow-Up Assay (AID 2283938);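 note: curve fitted upward as signal gain over DMSO baseline despite antagonist label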
In short: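 Luminescence from ONE-Glo reagent, measured after 30 min at room temperature, served as readout. Cells (HEK293 carrying PR-A-luc) had been treated 16 h at 37C with DMSO-dissolved compounds. Activity was fitted against DMSO controls.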

[13] = TOX21_PR_LUC_Followup_Antagonist_viability: Viability Assessment in the Tox21 HEK293 Progesterone Receptor (PR) Antagonism Luciferase Follow-Up Assay (AID 2283940)
In short: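 Read-out: CellTiter-Glo ATP luminescence, loss of signal taken as reduced viability. Cells: HEK293-PR-A-luc, 3,000/well, 5 h settling, then 16 h compound exposure at 37C, 0% CO2.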

[14] = TOX21_PR_LUC_Followup_Agonist_viability: Viability Assessment in the Tox21 HEK293 Progesterone Receptor (PR) Agonism Luciferase Follow-Up Assay (AID 2283941);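 note: loss of signal means cytotoxicity so actives lower viability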
In short: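 Cytotoxicity counter-screen: ATP content by CellTiter-Glo luminescence, loss of signal = reduced viability. HEK293-PR-A-luc, 3,000 cells/well, compound exposure 16 h, 37C.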

[15] = molecular target: Thyroid hormone receptor alpha (Rattus norvegicus) + Thyroid hormone receptor beta (Rattus norvegicus) (UniProt P18113+P63059); test: TOX21_TR_LUC_GH3_Antagonist_Followup: Tox21 GH3 Thyroid Hormone Receptor Antagonism Luciferase Follow-Up Assay (AID 2283942)
In short: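 Luminescence read-out (ONE-Glo, 30 min at room temperature) in GH3 reporter cells challenged with 1.0 nM T3 final. Compounds ran at 92 uM to 5nM over 15 concentrations for 24 h; DMSO served as negative control and baseline.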

THRB (gene 7068) [16] = molecular target: THRB (gene 7068) (UniProt P10828); test: TOX21_TRB_BLA_Antagonist_Followup_ratio: Tox21 Thyroid Hormone Receptor beta Antagonism Beta-lactamase (BLA) Follow-Up Assay, Ratio (AID 2283958)
In short: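 Read-out: blue/green (460:530 nm) ratio of cleaved to uncleaved CCF4-AM after 2 h at room temperature, fitted against DMSO baseline. HEK293T UAS-bla cells carrying GAL4-human TRβ LBD were exposed 18 h, 37C/5% CO2.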

[17] = TOX21_TRB_BLA_Antagonist_Followup_viability: Viability Assessment in the Tox21 Thyroid Hormone Receptor beta Antagonism Beta-lactamase (BLA) Follow-Up Assay (AID 2283961)
In short: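 Viability read as CellTiter-Glo ATP luminescence (loss of signal = cytotoxicity) in the same plates as the TRβ-bla readout. TRβ-LBD/GAL4 UAS-bla HEK293T cells were exposed to compounds, 11 concentrations in triplicate, for 18 h at 37C/5% CO2.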

THRB (gene 7068) [18] = molecular target: THRB (gene 7068) (UniProt P10828); test: TOX21_TRB_COA_Antagonist_Followup_ratio: Tox21 Thyroid Hormone Receptor beta Antagonism through Coactivator Recruitment Follow-Up Assay, Ratio (AID 2283967)
In short: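 GST-TRb LBD 5.0 nM + 0.10% BSA, compound added; fluorescein-SRC-2 peptide 200 nM, Tb-anti-GST Ab 2 nM. TR-FRET, ex 340 / em 520:495 ratio. Norm: DMSO 0%, T3 100%.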

[19] = molecular target: Retinoic acid receptor RXR-alpha (Homo sapiens) (UniProt P19793); test: TOX21_TR_RXR_BLA_Antagonist_Followup_ratio: Tox21 Thyroid Hormone Receptor beta Retinoid X Receptor alpha (RXRa) Antagonism Beta-lactamase (BLA) Follow-Up Assay, Ratio (AID 2283972)
In short: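 Beta-lactamase reporter readout as cleaved/uncleaved substrate ratio (460:530 nm) after 2 h substrate loading at room temperature. GAL4-RXRa bla HEK293T cells were exposed 16 h at 37C to 11-point compound series; loss of signal scored against DMSO baseline.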

[20] = TOX21_TR_RXR_BLA_Antagonist_Followup_viability: Viability Assessment in the Tox21 Thyroid Hormone Receptor beta Retinoid X Receptor alpha (RXRa) Antagonism Beta-lactamase (BLA) Follow-Up Assay (AID 2283979)
In short: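 RXRa-bla HEK293T cells (2,500/well, phenol red-free DMEM, 2% charcoal-stripped FBS) were attached 5 h, then exposed to compounds at 11 concentrations in triplicate for 16 h at 37C. Viability measured by CellTiter-Glo ATP luminescence, bidirectional fitting versus DMSO.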

Measured: outcome

Cellular tumor antigen p53 (Homo sapiens), sequence (P04637 whole entry, looked up): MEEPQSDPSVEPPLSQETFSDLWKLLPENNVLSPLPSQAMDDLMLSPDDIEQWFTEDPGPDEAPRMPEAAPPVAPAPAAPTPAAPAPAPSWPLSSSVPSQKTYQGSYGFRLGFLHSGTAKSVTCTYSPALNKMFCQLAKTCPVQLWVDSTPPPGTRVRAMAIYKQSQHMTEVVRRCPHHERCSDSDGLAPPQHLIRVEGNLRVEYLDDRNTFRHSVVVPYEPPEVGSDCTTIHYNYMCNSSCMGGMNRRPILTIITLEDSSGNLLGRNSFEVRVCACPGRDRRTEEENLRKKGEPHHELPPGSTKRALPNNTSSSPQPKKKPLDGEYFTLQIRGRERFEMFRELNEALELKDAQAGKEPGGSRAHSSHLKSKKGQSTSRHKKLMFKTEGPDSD
THRB (gene 7068), sequence (P10828 whole entry, looked up, the tested form may be a part): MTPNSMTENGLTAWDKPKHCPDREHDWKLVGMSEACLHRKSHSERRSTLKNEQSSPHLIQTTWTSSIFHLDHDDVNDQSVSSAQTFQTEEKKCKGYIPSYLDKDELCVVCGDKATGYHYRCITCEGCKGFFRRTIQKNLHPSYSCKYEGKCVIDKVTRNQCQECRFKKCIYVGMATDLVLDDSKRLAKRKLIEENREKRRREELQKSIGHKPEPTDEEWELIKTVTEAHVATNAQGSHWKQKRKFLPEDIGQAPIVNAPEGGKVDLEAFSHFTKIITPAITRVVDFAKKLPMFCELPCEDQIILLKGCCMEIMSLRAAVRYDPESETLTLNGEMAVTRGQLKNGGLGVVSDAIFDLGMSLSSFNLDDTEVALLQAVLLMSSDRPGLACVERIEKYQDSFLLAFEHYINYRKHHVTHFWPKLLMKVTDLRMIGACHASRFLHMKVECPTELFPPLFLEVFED
PGR (gene 5241), sequence (P06401 whole entry, looked up, the tested form may be a part): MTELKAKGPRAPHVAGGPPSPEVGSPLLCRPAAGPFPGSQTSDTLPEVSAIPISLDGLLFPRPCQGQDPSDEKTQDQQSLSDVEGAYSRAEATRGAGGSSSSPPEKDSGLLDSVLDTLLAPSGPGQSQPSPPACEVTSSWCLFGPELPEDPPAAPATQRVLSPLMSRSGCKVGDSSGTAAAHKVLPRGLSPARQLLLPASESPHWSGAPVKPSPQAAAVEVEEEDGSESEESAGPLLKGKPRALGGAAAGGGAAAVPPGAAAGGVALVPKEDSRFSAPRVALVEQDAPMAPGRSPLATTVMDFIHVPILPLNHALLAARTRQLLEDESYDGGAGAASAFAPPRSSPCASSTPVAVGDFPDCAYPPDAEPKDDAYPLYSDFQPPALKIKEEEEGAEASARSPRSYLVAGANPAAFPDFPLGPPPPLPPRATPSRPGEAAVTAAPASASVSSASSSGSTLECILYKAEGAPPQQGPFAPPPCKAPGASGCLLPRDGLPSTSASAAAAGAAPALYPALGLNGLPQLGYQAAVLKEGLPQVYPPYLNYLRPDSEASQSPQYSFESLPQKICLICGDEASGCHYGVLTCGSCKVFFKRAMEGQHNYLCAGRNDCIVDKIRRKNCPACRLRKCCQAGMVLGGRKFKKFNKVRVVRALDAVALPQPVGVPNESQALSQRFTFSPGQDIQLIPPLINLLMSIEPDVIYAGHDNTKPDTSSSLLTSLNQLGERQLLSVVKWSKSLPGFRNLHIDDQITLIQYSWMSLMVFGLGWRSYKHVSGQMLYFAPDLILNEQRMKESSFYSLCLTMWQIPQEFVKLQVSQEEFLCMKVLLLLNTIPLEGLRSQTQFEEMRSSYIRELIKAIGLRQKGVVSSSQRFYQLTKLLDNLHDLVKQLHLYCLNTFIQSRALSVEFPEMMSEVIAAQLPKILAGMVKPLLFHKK
Retinoic acid receptor RXR-alpha (Homo sapiens), sequence (P19793 whole entry, looked up, the tested form may be a part): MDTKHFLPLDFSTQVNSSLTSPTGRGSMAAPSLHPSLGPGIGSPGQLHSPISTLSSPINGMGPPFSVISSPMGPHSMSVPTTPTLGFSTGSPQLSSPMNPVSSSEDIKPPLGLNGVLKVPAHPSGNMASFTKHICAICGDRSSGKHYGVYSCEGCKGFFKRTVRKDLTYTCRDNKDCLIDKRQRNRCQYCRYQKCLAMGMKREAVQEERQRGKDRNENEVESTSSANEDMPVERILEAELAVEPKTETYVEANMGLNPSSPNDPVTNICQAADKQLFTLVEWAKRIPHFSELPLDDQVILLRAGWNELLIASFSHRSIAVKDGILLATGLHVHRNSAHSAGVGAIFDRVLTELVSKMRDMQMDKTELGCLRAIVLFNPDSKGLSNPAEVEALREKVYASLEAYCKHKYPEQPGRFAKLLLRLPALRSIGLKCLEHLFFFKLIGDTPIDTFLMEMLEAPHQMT

CCC(C)Cl (configuration not stated)
inactive: [1] | [2] | [3] | [4] | [5] | [6] | [7]

C=CC(=O)OC(C)(C)C
inactive: [1] | [2] | [3] | [4] | [5] | [6]

CCC1(c2ccccc2)CCC(=O)NC1=O (configuration not stated)
inactive: [1] | [2] | [8] | [6]

C=CC=O
inactive: [1] | [2] | [3] | [4] | [5] | [6]

O=C1CN=C(c2ccccc2)c2cc(Cl)ccc2N1
inactive: [1] | [2] | [3] | [4]

CC[C@H]1[C@@H]2C[C@H]3[C@@H]4N(C)c5ccccc5[C@]45C[C@@H](C2C5O)N3[C@@H]1O (some centres not stated)
inactive: [1] | [2] | [8] | [4] | [7]

CC(=O)OC1(c2ccccc2)CCN(CCc2ccccc2)CC1
inactive: [1] | [2] | [8] | [4] | [7]

CCOc1ccc2c3c1O[C@H]1[C@@H](O)C=C[C@H]4[C@@H](C2)N(C)CC[C@@]341
inactive: [1] | [2] | [3] | [4]

CCc1cc(OC)c(C[C@@H](C)N)cc1OC
inactive: [1] | [2] | [8] | [5] | [7]

O=C(O)c1cc(Cl)ccc1Cl
inactive: [1] | [2] | [3] | [4] | [5]

C=CC[C@]1(O)CC[C@H]2[C@@H]3CCC4=CC(=O)CCC4=C3C=C[C@@]21C
not listed: [3] | [5] | [6]
inactive: all other assays above

CCN(C)N=O
inactive: [1] | [2] | [3] | [4] | [5] | [7]

CCCC(C)(COC(N)=O)COC(N)=O
inactive: [1] | [2] | [3] | [4] | [5] | [6] | [7]

COc1cc(C[C@H](C)N)c(OC)cc1Br
inactive: [1] | [2] | [8] | [5] | [7]

C=CC(=O)OCC(C)C
inactive: [1] | [2] | [8] | [5] | [6] | [7]

SCc1ccccc1
inactive: [1] | [2] | [8] | [5] | [7]
